In PubChem BioAssay (Tox21):
Values joined by “and” are separate entries in the source; they are usually repeats but may differ in a detail not shown here. Identical values can stand only once. Unmarked numbers belong to inactive results. Results filed as inconclusive are left out. A call without a number means that no potency is given here. Active and inactive are the calls of the source. Unless noted, calls follow the shape of the dose curve; as a rule, active = well fitted curve in the direction sought with a large enough effect in the repeat runs; inconclusive = weak or mixed curves; inactive = no such curve, though single readings can be large; an effect the other way counts as inactive or inconclusive.

How the values were obtained:
[1] = qHTS RealTime-Glo MT Cell Viability Assay in HepG2 cells - 24 hour (AID 1224867); also: nearly all actives have a fitted effect of over 50% in size; also: potency is read from the fitted curve at half-maximal effect
How it was run: (§1)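 Luminescence read-out: viable HepG2 cells reduce a prosubstrate to a NanoLuc substrate, giving a signal proportional to live cell number. Reads taken at 0, 8, 16, 24, 32 and 40 h of compound exposure at 37 C.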

[2] = qHTS RealTime-Glo MT Cell Viability Assay in HepG2 cells - 40 hour (AID 1224870); also: nearly all actives have a fitted effect of over 50% in size; also: potency is read from the fitted curve at half-maximal effect
How it was run: (§2)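 HepG2 cells mixed with RealTime-Glo MT reagents (NanoLuc plus cell-permeant prosubstrate) were seeded at 600 cells/well, incubated 5 h at 37 C/5% CO2, then pinned with compounds in DMSO; nonlytic luminescence tracked viability during 40 h treatment.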

[3] = qHTS RealTime-Glo MT Cell Viability Assay in HepG2 cells - 8 hour (AID 1224873); also: nearly all actives have a fitted effect of over 55% in size; also: potency is read from the fitted curve at half-maximal effect
How it was run: as §2

[4] = A CellTox Green Cytotoxicity Assay to monitor cytotoxicity in HEK293 cells - 24 hour (AID 1224875); also: nearly all actives have a fitted effect of over 45% in size; also: potency is read from the fitted curve at half-maximal effect
How it was run: (§3)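 Cytotoxicity was tracked continuously in HEK293 cells by a DNA-binding dye excluded from viable cells. Compounds were transferred in DMSO 5 h after seeding; fluorescence was recorded at intervals up to 40 h.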

[5] = A CellTox Green Cytotoxicity Assay to monitor cytotoxicity in HepG2 cells - 16 hour (AID 1224876); also: nearly all actives have a fitted effect of over 45% in size; also: potency is read from the fitted curve at half-maximal effect
How it was run: (§4)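 Real-time, homogeneous cytotoxicity readout: dead-cell DNA staining by CellTox Green in HepG2 monolayers, fluorescence measured at timed intervals up to 40 h of continuous compound exposure.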

[6] = qHTS RealTime-Glo MT Cell Viability Assay in HepG2 cells - 32 hour (AID 1224877); also: nearly all actives have a fitted effect of over 55% in size; also: potency is read from the fitted curve at half-maximal effect
How it was run: as §1

[7] = qHTS RealTime-Glo MT Cell Viability Assay in HEK293 cells - 0 hour (AID 1224880); also: top concentration of the series differs between compounds; nearly all actives have a fitted effect of over 45% in size
How it was run: (§5)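 Nonlytic bioluminescent viability monitoring. HEK293 at 600 cells/well with reagent; 5 h settle; compound transfer by pintool; plates held at 37 C and read at set time points.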

[8] = qHTS assay to identify small molecule agonists of H2AX (AID 1224845; active = well fitted activation curve with a large enough effect in the signal ratio in the repeat runs, not every such curve was filed as active; the % refers to the signal ratio; also: potency is read from the fitted curve at half-maximal effect)
How it was run: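 Wild-type CHO-K1 cells plated overnight, then exposed 3 hr at 37C to compounds at 15 concentrations (0.76% DMSO). Lysed, then HTRF anti-pH2AX(S139)-cryptate/anti-H2AX-d2 detection after 24 hr at room temperature; emissions 665 and 620 nm.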

[9] = qHTS assay to identify small molecule antagonists of the estrogen related receptor (ERR) signaling pathway from Tox21 library (AID 1224848); also: nearly all actives have a fitted effect of over 50% in size; also: potency is read from the fitted curve at half-maximal effect
How it was run: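 Screening used an ERR reporter line supplied by NTP, exposed for 18 h at 37 C to library compounds delivered in DMSO. Signal was luciferase luminescence developed with ONE-Glo at room temperature for 30 min.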

[10] = qHTS assay to identify small molecule agonists of the estrogen related receptor (ERR) signaling pathway from Tox21 library (AID 1224849; calls by dose curve; also: nearly all actives have a fitted effect of over 15% in size); settings: ERR reporter cell line, ONE-Glo luciferase, 18 h; at 92.4 µM (top of the series) unless noted
How it was run: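 Agonist signal is luciferase luminescence from an ERR reporter cell line treated 18 h at 37 C with DMSO-dissolved compounds, read 30 min after ONE-Glo addition at room temperature.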

[11] = A CellTox Green Cytotoxicity Assay to monitor cytotoxicity in HEK293 cells - 0 hour (AID 1224869); also: nearly all actives have a fitted effect of over 50% in size; also: potency is read from the fitted curve at half-maximal effect
How it was run: as §3

[12] = A CellTox Green Cytotoxicity Assay to monitor cytotoxicity in HEK293 cells - 40 hour (AID 1224871); also: nearly all actives have a fitted effect of over 45% in size; also: potency is read from the fitted curve at half-maximal effect
How it was run: as §3

[13] = qHTS RealTime-Glo MT Cell Viability Assay in HEK293 cells - 40 hour (AID 1224874); settings: RealTime-Glo luminescence; max response: stronger effect = lower value; also: nearly all actives have a fitted effect of over 50% in size; also: potency is read from the fitted curve at half-maximal effect
How it was run: as §5

[14] = A CellTox Green Cytotoxicity Assay to monitor cytotoxicity in HepG2 cells - 24 hour (AID 1224878); also: nearly all actives have a fitted effect of over 45% in size; also: potency is read from the fitted curve at half-maximal effect
How it was run: as §4

[15] = A CellTox Green Cytotoxicity Assay to monitor cytotoxicity in HepG2 cells - 40 hour (AID 1224879); also: nearly all actives have a fitted effect of over 40% in size; also: potency is read from the fitted curve at half-maximal effect
How it was run: as §4

[16] = qHTS RealTime-Glo MT Cell Viability Assay in HEK293 cells - 32 hour (AID 1224868); also: nearly all actives have a fitted effect of over 50% in size; also: potency is read from the fitted curve at half-maximal effect
How it was run: (§6)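 Nonlytic real-time viability readout: viable cells convert prosubstrate to NanoLuc substrate, giving luminescence proportional to live cell number. HEK293, 600 cells/well, compound added after 5 h, continuous culture at 37 C.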

[17] = qHTS RealTime-Glo MT Cell Viability Assay in HEK293 cells - 16 hour (AID 1224872); also: nearly all actives have a fitted effect of over 50% in size; also: potency is read from the fitted curve at half-maximal effect
How it was run: as §6

[18] = qHTS assay to identify small molecule agonists of H2AX - cell viability counter screen (AID 1224847; calls by dose curve; also: nearly all actives have a fitted effect of over 30% in size; also: potency is read from the fitted curve at half-maximal effect)
How it was run: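 CHO-K1 cells plated overnight at 37C, then exposed 3 h at 37C to compounds at 15 concentrations (0.76% DMSO final). Viability by CellTiter-Glo luminescence after 30 min at room temperature.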

Compound | Potency [1] | Potency [2] | Potency [3] | Potency [4] | Potency [5] | Potency [6] | Potency [7] | Potency [8] | Potency [9] | activity change, positive = activation [10] | Potency [11] | Potency [12] | Potency [13] | Potency [14] | Potency [15] | Potency [16] | Potency [17] | Potency [18] | max response [13] [%]
CC1(C)CC/C(=C/c2ccc(Cl)cc2)C1(O)Cn1cncn1 (stereo not drawn) | inactive | inactive | inactive | inactive | inactive | inactive | inactive | – | – | – | – | – | – | – | – | – | – | – | –
C=CC(=O)OCCCCOC(=O)C=C | 49 µM (active) | – | – | – | – | 49 µM (active) | – | 101 µM (active) | inactive | -26.6% (active) | inactive | 43.6 µM (active) | 34.7 µM (active) | inactive | 49 µM (active) | – | – | – | –
BrC(Br)C(Br)(Br)Br | inactive | – | inactive | – | inactive | inactive | inactive | – | – | – | inactive | 55.3 µM (active) | 27.7 µM (active) | – | – | 43.9 µM (active) | 43.9 µM (active) | – | –
CC(C)Oc1cccc(NC(=O)c2ccccc2C(F)(F)F)c1 | inactive | – | – | 19.5 µM (active) | 43.6 µM (active) | inactive | inactive | – | 24.3 µM (active) | -38.3% | 43.6 µM (active) | 61.6 µM (active) | – | 43.6 µM (active) | 43.6 µM (active) | 24.5 µM (active) | – | – | –
Fc1ccc(Oc2ccnc3cc(Cl)cc(Cl)c23)cc1 | inactive | inactive | – | inactive | inactive | inactive | inactive | inactive | – | – | inactive | inactive | 9.77 µM (active) | inactive | – | 11 µM (active) | 7.76 µM (active) | – | –
O=C(CCCN1CCC2(CC1)C(=O)NCN2c1ccccc1)c1ccc(F)cc1 | inactive | inactive | inactive | inactive | inactive | inactive | inactive | inactive | inactive | – | inactive | 19 µM (active) | 13.4 µM (active) | inactive | inactive | 9.52 µM (active) | 6.74 µM (active) | – | –
O=CC(Br)(Br)Br | 48.8 µM (active) | – | – | – | – | 43.5 µM (active) | – | 31.8 µM (active) | – | – | inactive | – | 2.45 µM (active) | 48.8 µM (active) | 43.5 µM (active) | – | – | – | –
Clc1ccc(CO/N=C(\Cn2ccnc2)c2ccc(Cl)cc2Cl)c(Cl)c1 | 23.9 µM (active) | – | – | inactive | – | – | – | – | 18.8 µM (active) | -54.4% [at 42.5 µM] | inactive | inactive | 21.3 µM (active) | – | 26.8 µM (active) | 21.3 µM (active) | 21.3 µM (active) | – | –
CCOCn1c(-c2ccc(Cl)cc2)c(C#N)c(Br)c1C(F)(F)F | – | – | – | inactive | inactive | – | inactive | – | – | – | inactive | 24.5 µM (active) | 4.36 µM (active) | 17.4 µM (active) | 12.3 µM (active) | 4.36 µM (active) | 6.16 µM (active) | 2.53 µM (active) | –
c1ccc2c(c1)OCC(C1=NCCN1)O2 (stereo not drawn) | – | – | – | inactive | inactive | inactive | – | – | – | – | inactive | 23.9 µM (active) | 19 µM (active) | inactive | inactive | – | – | – | –
CC(Cc1ccc(C(C)(C)C)cc1)CN1C[C@@H](C)O[C@@H](C)C1 (stereo partly drawn) | inactive | inactive | – | 49 µM (active) | – | inactive | – | – | – | -8.81% | inactive | 49 µM (active) | – | – | – | – | – | – | –
CC(=O)O[C@H]1CC[C@@]2(C)C(=CC[C@@H]3[C@@H]2CC[C@]2(C)C(=O)CC[C@@H]32)C1 | inactive | inactive | inactive | – | inactive | inactive | – | – | – | – | inactive | – | 54.9 µM (active) | inactive | inactive | 49 µM (active) | 49 µM (active) | 101 µM (active) | –
COc1cccc(C(=O)CCN[C@@H](C)[C@H](O)c2ccccc2)c1 | – | – | inactive | – | inactive | 23.9 µM (active) | inactive | – | inactive | 2.02% [at 42.5 µM] | – | – | – | – | – | – | – | – | –
CC[C@H]1C[C@@H]2C[C@H]3c4[nH]c5ccc(OC)cc5c4CCN(C2)[C@@H]13 | – | – | inactive | inactive | – | inactive | inactive | – | 30.1 µM (active) | -44.1% | inactive | inactive | – | 54 µM (active) | 54 µM (active) | – | inactive | inactive | –
c1ccc(Nc2ccc3ccccc3c2)cc1 | inactive | inactive | – | inactive | inactive | inactive | inactive | – | inactive | 53.3% (active) and 56% (active) | inactive | inactive | – | – | 48.7 µM (active) | – | – | 100 µM (active) and 80 µM (active) | –
Oc1ccc(C2(c3ccc(O)cc3)c3ccccc3-c3ccccc32)cc1 | 54.9 µM (active) | – | 49 µM (active) | inactive | – | – | – | – | – | -78.7% | inactive | inactive | – | 61.6 µM (active) | 61.6 µM (active) | – | 49 µM (active) | – | –
O=[N+]([O-])c1c2ccccc2cc2ccccc12 | inactive | inactive | inactive | 5.43 µM (active) | 1.08 µM (active) | inactive | inactive | – | inactive | – | inactive | 5.43 µM (active) | – | – | 60.9 µM (active) | inactive | inactive | – | 1.8
CCOC(=O)CC(=O)CCl | inactive | – | inactive | – | inactive | inactive | inactive | – | – | – | inactive | 54.9 µM (active) | 43.6 µM (active) | inactive | inactive | 43.6 µM (active) | 38.9 µM (active) | inactive | –
CCN(CC)C(=S)[S-].CCN(CC)C(=S)[S-].[Zn+2] | 13.7 µM (active) | 10.9 µM (active) | – | 15.4 µM (active) | – | 13.7 µM (active) | inactive | – | – | – | inactive | 5.45 µM (active) | 2.73 µM (active) | 12.2 µM (active) | 10.9 µM (active) | 4.86 µM (active) | 5.45 µM (active) | 50 µM (active) | –
Nc1ccccc1C(=O)Oc1ccc2ccccc2c1 | inactive | inactive | – | inactive | inactive | inactive | – | – | – | – | inactive | inactive | – | – | – | inactive | – | – | -20.2
O=C/C(Cl)=C(/Cl)C(=O)O | inactive | inactive | – | inactive | inactive | inactive | inactive | – | inactive | -23.8% and 0.311% | inactive | inactive | – | inactive | 48.9 µM (active) | – | inactive | inactive | 20.3
Clc1ccc(CSC(Cn2ccnc2)c2ccc(Cl)cc2Cl)cc1 (stereo not drawn) | – | – | – | inactive | – | – | inactive | – | – | – | inactive | inactive | – | inactive | inactive | – | – | 49.2 µM (active) | –
ClCc1ccccc1CCl | inactive | inactive | inactive | inactive | inactive | inactive | inactive | – | – | – | inactive | 49 µM (active) | – | – | – | – | – | inactive | –
CC(C)CC(C)Nc1ccc(Nc2ccccc2)cc1 (stereo not drawn) | – | – | – | – | inactive | – | – | – | 47.7 µM (active) | -75.8% | inactive | 48.2 µM (active) | 21.5 µM (active) | inactive | – | 21.5 µM (active) | 19.2 µM (active) | 78.7 µM (active) | –
